# Results from PubChem BioAssay (EPA / NIEHS).
# Activity calls are given as the source filed them. How the source made its calls: active means hit-call score of the fitted dose curve at least 0.9, where 1 is the maximum; inactive means score below 0.9.
# Target: Heat shock factor protein 1 (Homo sapiens) (UniProt Q00613)
# Test: ATG_HSE_CIS: Attagene CIS-FACTORIAL HepG2 Assay for human Heat Shock Transcription Factor 1 (HSE) (AID 2282953)
# Conditions: HepG2 HSE cis-reporter, Attagene RNA transcription; actives raise or lower the signal
# Protocol: ATG_CIS is a cell-based, multiplexed-readout assay that uses HepG2, a human liver cell line, with measurements taken at 24 hours after chemical dosing in a 24-well plate.ATG_HSE_CIS is one of 52 assay component(s) measured or calculated from the ATG_CIS assay. It is designed to make measurements of mRNA induction, a form of inducible reporter, as detected with fluorescence intensity signals by Reverse transcription polymerase chain reaction (RT-PCR) and Capillary electrophoresis technology.Data from the assay component ATG_HSE_CIS was analyzed into 1 assay endpoint. This assay endpoint, ATG_HSE_CIS, was analyzed with bidirectional fitting relative to DMSO as the negative control and baseline of activity. Using a type of inducible reporter, measures of mRNA for gain or loss-of-signal activity can be used to understand the reporter gene at the transcription factor-level as they relate to the gene HSF1. Furthermore, this assay endpoint can be referred to as a primary readout, because this assay has produced multiple assay endpoints where this one serves a reporter gene function. To generalize the intended target to other relatable targets, this assay endpoint is annotated to the dna binding intended target family, where the subfamily is heat shock protein.
# Human liver HepG2 cells are transiently transfected with multiple reporter transcription units (MRTUs) in 6-well plates using FuGene 6 reagent (Roche; 3 ml FuGene/1 mg DNA). The MRTU constructs are regulated by a cis-regulating element (promoter). […] A major difference between the CIS and TRANS system is that in CIS activities of endogenous TFs are measured, whereas the TRANS assay evaluates changes in activities of exogenous, chimeric NR-Gal4 proteins. […] At the end of 24 hour incubation, total RNA was isolated using TriZol reagent (Invitrogen). The isolated RNA is then reverse-transcribed using oligo(dT) primer and Mo-MLV reverse transcriptase (Invitrogen) with DNAse I (Ambion) treatment for 30 min. The one-tenth of the produced cDNA was amplified by PCR using Taq DNA polymerase (Invitrogen) and two reporter sequence-specific primers. The PCR products were fluorescently labeled by primer extension with 6-arboxyfluorescein (6-FAM) 5'-labeled reporter sequence-specific primer (2 min at 95 C, 20 s at 68 C and 10 min at 72 C) and these products were digested with 5U of HpaI (New England Biolabs) for 2h at 37 C. The fragments were purified using Qiaquick PCR columns (Qiagen), analyzed on an ABI 3130xL genetic analyzer (Applied Biosystems) with peak positions identified by using a set of X-rhodamine (ROX)-labeled MapMarker1000 molecular weight standards (BioVentures). The raw capillary electrophoresis data was processed using Attagraph software (Attagene).
# Chain of Heat shock factor protein 1 (Homo sapiens) (Q00613 whole entry, looked up): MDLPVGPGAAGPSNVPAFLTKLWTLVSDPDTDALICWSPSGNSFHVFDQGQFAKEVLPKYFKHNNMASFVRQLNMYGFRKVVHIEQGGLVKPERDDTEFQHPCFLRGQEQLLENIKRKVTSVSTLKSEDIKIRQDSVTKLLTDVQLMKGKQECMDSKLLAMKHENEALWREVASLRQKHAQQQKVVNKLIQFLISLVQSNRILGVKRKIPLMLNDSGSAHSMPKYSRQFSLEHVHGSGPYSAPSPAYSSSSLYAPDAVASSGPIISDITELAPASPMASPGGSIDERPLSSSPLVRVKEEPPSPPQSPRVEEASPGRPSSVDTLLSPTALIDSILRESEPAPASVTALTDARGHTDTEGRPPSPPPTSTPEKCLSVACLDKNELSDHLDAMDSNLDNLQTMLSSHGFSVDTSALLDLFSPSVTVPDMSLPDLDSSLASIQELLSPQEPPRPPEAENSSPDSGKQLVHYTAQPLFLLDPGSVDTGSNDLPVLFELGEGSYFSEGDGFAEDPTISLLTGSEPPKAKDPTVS
SMILES,outcome,AC50
CC1CCC(=O)C1=O (stereo not given),inactive,
CC(C)OC(=O)c1ccccc1,inactive,
CCCCCCOC(=O)CCCCC(=O)OCCCCCC,inactive,
CO[Si](C)(C)OC,inactive,
Nc1ccnc(=O)[nH]1,inactive,
CC(=O)OC1CCCCC1C(C)(C)C (stereo not given),inactive,
CC(Cl)COP(=O)(OCC(C)Cl)OCC(C)Cl (stereo not given),inactive,
CCCC/C=C/C=C\C=O,,157 µM (active)
O=S(=O)(O)c1ccc(N=Nc2c(O)ccc3ccccc23)cc1,inactive,
CC(C)c1cccc(C(C)C)c1N,inactive,
CCCCCCCO,inactive,
CC(=O)c1ccccc1O,inactive,
CC(C)[N+](C)(CCOC(=O)C1c2ccccc2Oc2ccccc21)C(C)C,inactive,
[Cl][Eu]([Cl])[Cl],inactive,
CCCCCC(=O)OCC,inactive,
CCCCC1CCC(=O)O1 (stereo not given),inactive,
O=C(OCCc1ccccc1)c1ccccc1,inactive,
O=C1CCCN1C1CCCCC1,inactive,
CC1=CCC(C(C)C)C=C1 (stereo not given),inactive,
CC(C)(c1ccccc1)c1ccc(Nc2ccc(C(C)(C)c3ccccc3)cc2)cc1,inactive,

SMILES,outcome,AC50
CC(=O)OC/C=C(/C)CCC=C(C)C,inactive,
CCOC(=O)c1ccc(C)cc1,inactive,
CCc1cccc(C)c1N(C(=O)CS(=O)(=O)O)C(C)COC (stereo not given),inactive,
Oc1ccccc1Cc1ccccc1O,inactive,
CCN1CN(CC)CN(CC)C1,,174 µM (active)
CC(C)C(=O)OCCc1ccccc1,inactive,
C=C[C@@]1(C)CC(=O)[C@]2(O)[C@@]3(C)[C@@H](O)CCC(C)(C)[C@@H]3[C@H](O)[C@H](OC(C)=O)[C@@]2(C)O1,inactive,
C1CNCCN1,inactive,
CC(C)CCCCCOC(=O)CS,inactive,
Cc1cc(C)n(CO)n1,inactive,
CCCCOCCOCCOC(C)=O,inactive,
CN(C)c1ccc2nc3ccc(=[N+](C)C)cc-3sc2c1,inactive,
CC(C)(CO)COC(=O)C(C)(C)CO,inactive,
CC1=CCC2CC1C2(C)C (stereo not given),inactive,
CCCSSCCC,inactive,
CO[Si](CCCS)(OC)OC,inactive,
Nc1nc(N)nc(-c2ccccc2)n1,inactive,
Cc1ccc2c(c1)CCCN2,inactive,
CC(=O)OC(C)c1ccccc1 (stereo not given),inactive,
COc1ccc(-c2coc3cc(O)cc(O)c3c2=O)cc1,,174 µM (active)
